The results in this text go back to article PMC13541613, “GHT-SELEX demonstrates unexpectedly high intrinsic sequence specificity and complex DNA binding of many human transcription factors”.

ZNF721 full-length, sequence (Q8TF20 other isoform, or with tags, fused parts or gaps): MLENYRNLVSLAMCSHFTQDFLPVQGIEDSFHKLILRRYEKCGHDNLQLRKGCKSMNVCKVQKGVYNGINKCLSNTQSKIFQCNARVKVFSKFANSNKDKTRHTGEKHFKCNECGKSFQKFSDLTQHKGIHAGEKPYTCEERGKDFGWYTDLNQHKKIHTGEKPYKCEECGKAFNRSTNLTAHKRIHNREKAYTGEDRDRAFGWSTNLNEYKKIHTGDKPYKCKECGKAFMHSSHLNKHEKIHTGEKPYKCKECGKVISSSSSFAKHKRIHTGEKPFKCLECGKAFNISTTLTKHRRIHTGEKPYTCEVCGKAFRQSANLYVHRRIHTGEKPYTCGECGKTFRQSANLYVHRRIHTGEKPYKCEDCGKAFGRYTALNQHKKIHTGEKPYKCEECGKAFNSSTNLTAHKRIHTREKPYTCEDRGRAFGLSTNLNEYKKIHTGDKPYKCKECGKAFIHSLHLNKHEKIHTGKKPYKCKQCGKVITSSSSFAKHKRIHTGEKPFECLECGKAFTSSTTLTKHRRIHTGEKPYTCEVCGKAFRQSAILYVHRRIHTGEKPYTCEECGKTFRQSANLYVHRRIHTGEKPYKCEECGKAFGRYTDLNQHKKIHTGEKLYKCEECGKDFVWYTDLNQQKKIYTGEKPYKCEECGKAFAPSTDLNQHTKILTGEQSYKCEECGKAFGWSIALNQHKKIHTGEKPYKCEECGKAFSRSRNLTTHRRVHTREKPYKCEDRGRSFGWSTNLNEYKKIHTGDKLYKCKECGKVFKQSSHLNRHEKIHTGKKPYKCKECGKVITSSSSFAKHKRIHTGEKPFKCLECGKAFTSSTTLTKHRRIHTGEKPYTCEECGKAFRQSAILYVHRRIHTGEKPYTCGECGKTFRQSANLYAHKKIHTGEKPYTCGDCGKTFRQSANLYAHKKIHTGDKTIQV
ZNF721 DBD2, sequence (Q8TF20 383-911): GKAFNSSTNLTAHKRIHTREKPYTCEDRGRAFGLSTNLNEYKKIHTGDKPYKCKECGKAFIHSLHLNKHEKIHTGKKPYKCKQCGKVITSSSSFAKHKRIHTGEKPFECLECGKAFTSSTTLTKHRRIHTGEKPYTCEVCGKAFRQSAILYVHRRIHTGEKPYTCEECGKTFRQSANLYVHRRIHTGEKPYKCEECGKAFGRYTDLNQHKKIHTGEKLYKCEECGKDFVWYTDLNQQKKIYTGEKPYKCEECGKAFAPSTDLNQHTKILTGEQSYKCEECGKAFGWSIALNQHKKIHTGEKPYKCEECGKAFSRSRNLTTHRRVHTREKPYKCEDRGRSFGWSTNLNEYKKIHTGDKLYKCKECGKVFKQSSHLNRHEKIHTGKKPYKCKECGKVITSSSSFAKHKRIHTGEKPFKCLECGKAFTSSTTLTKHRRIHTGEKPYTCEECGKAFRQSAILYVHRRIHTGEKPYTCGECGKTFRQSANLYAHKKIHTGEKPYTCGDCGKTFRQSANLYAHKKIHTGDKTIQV

The target of one test is ZNF721 full-length (Homo sapiens, UniProt Q8TF20-2 1-923). Description: HT-SELEX; 20 mM HEPES pH 7, 140 mM KCl, 5 mM NaCl, 1 mM K2HPO4, 2 mM MgSO4, 100 uM EGTA, ZnSO4, 0.1% Tween20; room temperature, 1 h; high values mean tight binding. The note with it: protein: ivt; tags: eGFP (N-terminal); dsDNA, one strand shown. A digest of the protocol:
(§1)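 Full-length or DNA-binding-domain forms of a tagged transcription factor were produced in HEK293 lysate or cell-free extract and immobilised on beads. Incubation with a randomized 40-base DNA library ran for 1 h at room temperature in HEPES/KCl low-stringency buffer with Tween20, after which bound DNA was washed, heat-eluted, PCR-amplified over successive cycles and Illumina-sequenced. Binding strength is given as the relative k-mer count in selected reads, higher for tighter binding.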
For the sequence AACAGAGTAC, the binding signal is 0.127 relative 10-mer count.
CAGCATGCCC showed a binding signal of 0.121 relative 10-mer count.
The same measure, in the same setting: for AAACAGGATA the value was 0.111 relative 10-mer count; for AACAGCATAC, 0.51 relative 10-mer count.
Consider CCCTGTTTTC, for which the binding signal was determined as 0.162 relative 10-mer count.
Same read-out and setting: for AAAACAGTGC the value was 0.121 relative 10-mer count.
Same read-out and setting: for CGAAAAACAG the value was 0.174 relative 10-mer count.
The sequence ACAGCATATC displayed a binding signal of 0.126 relative 10-mer count.
Same read-out and setting: as for ACAAAGCAGT, the figure is 0.146 relative 10-mer count; as for AAAAACAGCC, 0.167 relative 10-mer count; as for AAAGCAGTGT, 0.513 relative 10-mer count.
Still for that read-out and setting: as for ACAGCGTATC, the figure is 0.232 relative 10-mer count.
In the case of CCGAAAACAG, the binding signal was 0.111 relative 10-mer count.
Still for that read-out and setting: as for ACAGCATCCC, the figure is 0.114 relative 10-mer count.
AAACAGCATA showed a binding signal of 0.56 relative 10-mer count.
On the same count and under the same terms, for ACAAAGCAGC the value was 0.189 relative 10-mer count; for GAAAAACAGC, 0.265 relative 10-mer count.
The same measure, in the same setting: as for CAGGGTTGCC, the figure is 0.155 relative 10-mer count.
Still for that read-out and setting: for ACAGTGTCTC the value was 0.106 relative 10-mer count; for ACAGCGTTTC, 0.253 relative 10-mer count.
As for ACAGTGTATC, the binding signal is 0.137 relative 10-mer count.
Still for that read-out and setting: for GCTGTTTTTA the value was 0.135 relative 10-mer count; for AATAAAACAG, 0.132 relative 10-mer count; for AAACAGAGTA, 0.198 relative 10-mer count.
The same measure, in the same setting: for AAACAGGGGT the value was 0.106 relative 10-mer count.
Consider ACAGGGTATC, for which the binding signal came out at 0.137 relative 10-mer count.
Still for that read-out and setting: for AAACAGTGTA the value was 0.179 relative 10-mer count.
Same read-out and setting: as for AACAGCGTAC, the figure is 0.19 relative 10-mer count; as for CAGAAAACAG, 0.147 relative 10-mer count; as for CAGCATCTCC, 0.126 relative 10-mer count.
On the same count and under the same terms, as for AAACAGCAGT, the figure is 0.106 relative 10-mer count.
The sequence AGAAAAACAG came in with a binding signal of 0.178 relative 10-mer count.
In turn, AAACAGCACT yielded a binding signal of 0.14 relative 10-mer count.
GAAAACAGCA: the binding signal is 0.299 relative 10-mer count.
AAAAACAGCA yielded a binding signal of 0.778 relative 10-mer count.
CAGGGTATCC had a binding signal of 0.221 relative 10-mer count.
Same read-out and setting: as for AAAAACAGAA, the figure is 0.108 relative 10-mer count.
Regarding AAAAAACAGT, the binding signal came out at 0.466 relative 10-mer count.
On the same count and under the same terms, as for AACAGCGTCT, the figure is 0.203 relative 10-mer count.
Same read-out and setting: as for AAAACAGCGG, the figure is 0.134 relative 10-mer count.

A further test concerns the target ZNF721 DBD2 (Homo sapiens, UniProt Q8TF20-2 395-923). The description is as above. The note with it: protein: ivt; tags: eGFP (N-terminal); dsDNA, one strand shown. Put shortly:
as §1
AACAGAGTAC showed a binding signal of 0.166 relative 10-mer count.
On the same count and under the same terms, for CAGCATGCCC the value was 0.244 relative 10-mer count; for AAACAGGATA, 0.121 relative 10-mer count; for AACAGCATAC, 0.709 relative 10-mer count.
On the same count and under the same terms, for CCCTGTTTTC the value was 0.186 relative 10-mer count; for AAAACAGTGC, 0.195 relative 10-mer count.
Still for that read-out and setting: for CGAAAAACAG the value was 0.222 relative 10-mer count; for ACAGCATATC, 0.174 relative 10-mer count; for ACAAAGCAGT, 0.174 relative 10-mer count.
Turning to AAAAACAGCC, the binding signal amounted to 0.172 relative 10-mer count.
Still for that read-out and setting: as for AAAGCAGTGT, the figure is 0.632 relative 10-mer count.
Take ACAGCGTATC: the binding signal amounted to 0.371 relative 10-mer count.
The sequence CCGAAAACAG returned a binding signal of 0.217 relative 10-mer count.
Turning to ACAGCATCCC, the binding signal was 0.088 relative 10-mer count.
Turning to AAACAGCATA, the binding signal came to 0.657 relative 10-mer count.
For the sequence ACAAAGCAGC, the binding signal was determined as 0.238 relative 10-mer count.
Same read-out and setting: for GAAAAACAGC the value was 0.324 relative 10-mer count.
Take CAGGGTTGCC: the binding signal was 0.49 relative 10-mer count.
In turn, ACAGTGTCTC registered a binding signal of 0.236 relative 10-mer count.
The same measure, in the same setting: for ACAGCGTTTC the value was 0.448 relative 10-mer count.
Still for that read-out and setting: for ACAGTGTATC the value was 0.202 relative 10-mer count; for GCTGTTTTTA, 0.204 relative 10-mer count.
Still for that read-out and setting: as for AATAAAACAG, the figure is 0.168 relative 10-mer count; as for AAACAGAGTA, 0.22 relative 10-mer count.
AAACAGGGGT: the binding signal was 0.153 relative 10-mer count.
The same measure, in the same setting: for ACAGGGTATC the value was 0.2 relative 10-mer count; for AAACAGTGTA, 0.225 relative 10-mer count.
Same read-out and setting: as for AACAGCGTAC, the figure is 0.275 relative 10-mer count; as for CAGAAAACAG, 0.264 relative 10-mer count.
On the same count and under the same terms, as for CAGCATCTCC, the figure is 0.214 relative 10-mer count.
AAACAGCAGT had a binding signal of 0.159 relative 10-mer count.
On to AGAAAAACAG, for which the binding signal came out at 0.208 relative 10-mer count.
On the same count and under the same terms, as for AAACAGCACT, the figure is 0.201 relative 10-mer count.
Still for that read-out and setting: as for GAAAACAGCA, the figure is 0.388 relative 10-mer count; as for AAAAACAGCA, 0.785 relative 10-mer count; as for CAGGGTATCC, 0.431 relative 10-mer count.
The same measure, in the same setting: for AAAAACAGAA the value was 0.0718 relative 10-mer count.
With AAAAAACAGT, the binding signal stood at 0.516 relative 10-mer count.
Still for that read-out and setting: as for AACAGCGTCT, the figure is 0.347 relative 10-mer count; as for AAAACAGCGG, 0.189 relative 10-mer count.
